# Screening data: PubChem BioAssay, National Center for Advancing Translational Sciences (NCATS)
# TCR activator: Activators of T cell receptors: qHTS campaign | primary human leukocytes, anti-CD3, IL-2 HTRF, 48 h | Potency, µM (highest dose often 9.22 µM), without a hit: at the top dose activation of IL-2 secretion, actives largely listed as activators | 330,000 tested, under 10 active; further: % of control where 0% means no effect
#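 Primary human leukocytes were stimulated with a-CD3 beads plus compounds for 48 hr without co-stimulation; secreted IL-2 was quantified by HTRF using a-IL-2-K (europium cryptate) and a-IL-2-d2, excited at 320nm with acceptor emission read at 665nm.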
# FEN1 inhibitor: qHTS Assay for the Inhibitors of Human Flap endonuclease 1 (FEN1) | 390,000 compounds, 0.35% hits | Potency, µM (series often up to 114 µM), for the others: at the highest dose activity change, negative = inhibition, most hits filed as inhibitors | Recombinant FEN1 flap cleavage, fluorescence, 15 min | AID 588795, 2011 | P39748; further: potency means the concentration at half of the fitted maximal effect; on the % scale 0 is the no-effect control and ±100 the full control effect; nearly all actives have a fitted effect of over 65% in size
#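 Recombinant FEN1 (10 nM) was preincubated with pin-transferred compounds for 15 min at room temperature, then flap DNA substrate (50 nM final) was added. Plates were read at 0 and 15 min, and normalized concentration–response data were fitted to a four-parameter Hill equation.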
# WRN inhibitor: qHTS for Inhibitors of WRN Helicase. WRN helicase unwinding, fluorescent forked duplex, kinetic. Potency, µM (top dose mostly 114 µM), without a hit: at the highest dose activity change, negative = inhibition, most hits filed as inhibitors. 360,000 compounds, 0.46% hits; further: potency means the concentration at half of the fitted maximal effect; on the % scale 0 is the no-effect control and ±100 the full control effect; nearly all actives have a fitted effect of over 55% in size
#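 Fluorescence dequenching readout, ex 525 nm/em 598 nm, kinetic mode: forked duplex DNA (100 nM final) with adjacent fluorophore and quencher unwound by WRN (20 nM final) with 2 mM ATP. Compound preincubation 15 min, room temperature.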
# PI5P4K alpha inh: qHTS for Inhibitors of phosphatidylinositol 5-phosphate 4-kinase (PI5P4K); Phosphatidylinositol 5-phosphate 4-kinase type-2 alpha (Homo sapiens), P48426; PI5P4Kalpha enzyme, ADP-Glo luminescence, 60 min; hits give low values; max response, %; 330,000 compounds, 1.2% hits; active means max response of -50% or lower; inconclusive means between -30% and -50%; inactive means -30% or higher; further: value at the top dose of about 77 µM; on the % scale 0 is the no-effect control and ±100 the full control effect
# Target sequence (P48426 whole entry, looked up): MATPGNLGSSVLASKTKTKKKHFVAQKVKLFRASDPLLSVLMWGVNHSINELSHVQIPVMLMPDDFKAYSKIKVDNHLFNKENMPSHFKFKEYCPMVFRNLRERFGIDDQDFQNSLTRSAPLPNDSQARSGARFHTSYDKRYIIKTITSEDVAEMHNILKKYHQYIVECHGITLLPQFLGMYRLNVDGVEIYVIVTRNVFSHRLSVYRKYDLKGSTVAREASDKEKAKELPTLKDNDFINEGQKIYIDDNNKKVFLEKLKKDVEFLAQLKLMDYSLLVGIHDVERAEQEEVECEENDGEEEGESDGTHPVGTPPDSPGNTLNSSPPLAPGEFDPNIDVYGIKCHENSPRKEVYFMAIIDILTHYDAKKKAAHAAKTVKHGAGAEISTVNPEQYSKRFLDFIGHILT
#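 Compounds were pin-transferred onto PI5P4Kalpha and substrate in HEPES pH 7.4 buffer with EGTA, CHAPS and 5% DMSO. ATP (5 microM final) started the reaction, which ran 60 minutes at room temperature before ADP-Glo detection.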
# PLK1 PBD block: qHTS for Inhibitors of PLK1-PDB (polo-like kinase 1 - polo-box domain): Primary Screen | 360,000 compounds, 2.8% hits | AID 720504, 2013 | Plk1 PBD binding of FITC phosphopeptide, fluorescence polarization | Potency, µM, for inactives: max response, negative = inhibition, most hits filed as inhibitors; further: potency means the concentration at half of the fitted maximal effect; series mostly up to about 57 µM; on the % scale 0 is the no-effect control and ±100 the full control effect; nearly all actives have a fitted effect of over 65% in size
# VDR inh: Inhibitors of the vitamin D receptor (VDR): qHTS; Vitamin D3 receptor (Homo sapiens), P11473; VDR-SRC2-3 peptide fluorescence polarization, 2 h; Potency, µM, for the others: max response, negative = inhibition, usual class: inhibitors; 400,000 compounds, 0.93% hits; further: potency means the concentration at half of the fitted maximal effect; on the % scale 0 is the no-effect control and ±100 the full control effect
#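 The screen uses fluorescence polarization to detect compounds that interfere with recruitment of the SRC2-3 coactivator peptide to VDR; plates are read after 2 h at room temperature.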
# * hit, by the source's call; ? = inconclusive; . = no result given; ! = a repeat was not active; [ ] = another dose, or the depositor's remark. Hits are enriched below; roughly 3.7% of the tested compounds scored in any of these assays. Unless noted, the call rests on the fitted dose curve; in most records, active means well fitted curve in the direction sought with a large enough effect; inconclusive means small, poorly fitted or top-dose-only effect, or another doubt; inactive means no such curve, though single readings can be large; an effect the other way counts as inactive or inconclusive.
SMILES,TCR activator,FEN1 inhibitor,WRN inhibitor,PI5P4K alpha inh,PLK1 PBD block,VDR inh
OCCN1CCN(C(=S)c2ccc(Cl)c(Cl)c2)CC1,3.1%,2.1%,-11.7%,.,4.74µM*,22.4µM*
O=C(CSc1nc2ncccc2o1)Nc1cccc(C(F)(F)F)c1,.,16.2%,.,.,.,-0.4%
Cc1ccc(N2CN=c3s/c(=C\c4cccnc4)c(=O)n3C2)cc1,-1.3%,-4.0%,-2.5%,-15.1,-10.7%,9.0%
CC1=C(C)CC(C(=O)Nc2ccc(C(=O)N3CCOCC3)cc2)C(C(=O)O)C1 (configuration not stated),6.3%,1.3%,8.0%,-9.3,21.2µM*,-22.3%
NNC(=O)c1[nH]c2ccc([N+](=O)[O-])cc2c1-c1ccccc1,2.1%,3.2%,-5.2%,-23.1,-8.4%,79.4µM*
CO/N=C/C(=N\Nc1ccc(OC)cc1)C(=O)c1ccc(F)cc1,-6.9%,3.3%,1.2%[57.1 µM],6.2,23.8µM*,1.2%
N#Cc1c(-c2ccccc2)cc(-c2ccccc2)nc1SCCC(=O)O,.,-15.3%,-20.8%,-20.4,21.2µM*,?
Cc1ccccc1CNC(=O)C(=O)NCC(c1ccc2c(c1)OCO2)N1CCOCC1 (configuration not stated),.,-7.2%,.,.,.,-4.7%
O=C(O)CSc1nnnn1C1CCCCC1,4.2%,-4.1%,0.0%,?,15µM*,70.8µM*
CCCc1cc(=O)[nH]c(SCC(=O)c2c[nH]c3ccccc23)n1,-5.2%,?,2.7%[57.1 µM],-21.4,18.9µM*,?
COc1ccc(C(=O)Oc2c(OC)cc(C(=S)N3CCOCC3)cc2OC)cc1OC,.,-0.5%,-6.7%,-26.3,21.2µM*,?
C=C1C(=O)O[C@@H]2[C@H]3O[C@]3(C)CCC=C(C)CC[C@@H]12,.,.,.,.,.,35.5µM*!
COC(=O)c1cc(C#N)c(NCc2ccccc2)nc1C,15.9%,4.1%,-28.2%,?,3.36µM*,?
O=C(O)COc1ccc(Cl)cc1C1CCCCC1,0.1%,1.9%,-17.1%,2.8,-0.2%,-11.0%
Cc1ccc(/C=N/Nc2ccnc3cc(Cl)ccc23)c(C)c1,3.1%[46.1 µM],?,-14.3%,-82.1*,26.7µM*,-12.3%
COc1ccc(CN2C(=O)c3ccccc3C2C(=O)NC2CCC(C)CC2)c(OC)c1 (configuration not stated),2.9%,-0.7%,-2.8%,-0.5,23.8µM*,-12.9%
CCN(CC)S(=O)(=O)c1ccc(Cl)c(NC(=S)NC(=O)C2CCCC2)c1,-5.9%,-21.8%,-5.1%,-3.5,-10.4%,-4.8%
N#Cc1nc(-c2ccc(OCc3ccccc3Cl)cc2)oc1N1CCCCCC1,.,0.5%,.,.,.,-3.5%
O=C(CCC(=O)c1cccs1)OCc1nnc(-c2ccccc2)o1,2.4%,4.5%,4.3%,-9.0,26.7µM*,-13.5%
O=C(CSc1nc(-c2cccs2)nc2cc(=O)[nH]n12)Nc1ccccc1Cl,.,3.7%,.,.,.,13.0%
CC(C)CC(=O)O/N=C1\C(=O)N(c2ccccc2)c2ccccc21,-0.9%,8.9%,3.8%,5.2,29.9µM*,-19.1%
CCCN(CCC)CCNC(=O)c1sc2nc3n(c(=O)c2c1C)CCCCC3,.,14.8%,.,.,.,-0.3%
CCCCOc1nc2ccccc2nc1C(C#N)C(=O)NC1CCCCC1 (configuration not stated),0.2%,2.3%,1.8%,6.8,26.7µM*,-10.6%
O=C(Nc1ccc2[nH]c(=S)sc2c1)c1ccccc1,-3.6%[46.1 µM],-5.2%,?,-68.2*,?,?
O=[N+]([O-])c1ccc(Cl)c(S(=O)(=O)Nc2cccc(S(=O)(=O)NC3=NCCC3)c2)c1,0.8%,12.6%,-22.5%,-14.2,?,79.4µM*
SMILES,TCR activator,FEN1 inhibitor,WRN inhibitor,PI5P4K alpha inh,PLK1 PBD block,VDR inh
N#CC(Sc1ccccn1)c1ccc(Cl)cc1 (configuration not stated),4.2%,-7.4%,-18.0%[57.1 µM],7.6,7.52µM*,?
COc1ccc(/C(C)=N/NS(=O)(=O)c2cc(C)ccc2C)c(OC)c1,-3.3%,-6.6%,0.2%[57.1 µM],0.9,?,-8.1%
CCOC(=O)CCP(=O)(O)C(O)c1ccccc1 (configuration not stated),8.5%,10.4%,4.8%[57.1 µM],-9.9,23.8µM*,-6.2%
COc1ccc(OCCC(=O)OCC(=O)NCc2ccco2)cc1,-2.7%,0.9%,?,?,23.8µM*,-27.9%
N#C/C(=C/c1ccc([N+](=O)[O-])cc1)C(N)=O,.,-2.9%,11.6%,1.7,-20.6%,79.4µM*
CC1Sc2ccc(C(=O)NCc3ccccn3)cc2NC1=O (configuration not stated),2.9%,-7.2%,5.0%,-25.4,16.8µM*,79.4µM*
O=C(/C=C/c1cccc([N+](=O)[O-])c1)N1CCOCC1,2.2%[46.1 µM],6.2%,-0.9%,-8.4,-21.5%,-4.8%
O=C(O)c1[nH]c2ccc([N+](=O)[O-])cc2c1-c1ccccc1,-0.6%,?,-12.2%,?,?,-25.3%
CC(=O)Oc1ccc(C(=O)O)cc1OC(C)=O,5.9%,-2.7%,-12.7%,.,-9.6%,-4.1%
CC(C)Cc1c2c([nH]c(=S)c1C#N)CCCC2,-0.6%[46.1 µM],-1.3%,-9.6%,?,26.7µM*,?
COc1ccc(-c2ccc(OC)cc2)cc1,2.7%[46.1 µM],2.1%,-10.3%,-3.6,2.0%,-1.7%
COc1ccc(CC(=O)Nc2ccc(-c3nc4ccccc4s3)c(C)c2)cc1OC,.,13.8%,.,.,.,8.8%
CCNc1nc2c(c(=O)n(C)c(=O)n2C)n1CCCc1ccccc1,-1.2%,-10.6%,?,?,3.36µM*,?
CC(=O)Nc1ccc(SC[C@H](Cc2ccccc2)N2CCN(CC(C)C)CCC2=O)cc1,-1.5%,0.0%,-2.2%,-1.6,33.6µM*,-9.5%
CC(=O)c1cc2c(cc1NC(=O)c1c(C)nn(-c3ccc(C)cc3)c1-n1cccc1)OCO2,.,21.9%,.,.,.,9.7%
CC(C)(C)NC(=O)C(c1ccc(F)cc1)N(CCc1ccccc1)C(=O)c1ccn[nH]1 (configuration not stated),2.5%,1.4%,-17.2%,?,26.7µM*,-5.9%
CSCC[C@H](N)C(=O)N[C@@H](CCCN=C(N)N)C(=O)N[C@@H](Cc1ccccc1)C(=O)N[C@@H](Cc1ccccc1)C(=O)N[C@H](C(=O)O)C(C)C,.,.,.,.,.,-3.8%
CCOC(=O)c1sc2nc3n(c(=O)c2c1C)CCC(C)CC3 (configuration not stated),-5.5%,-0.3%,-0.6%,.,29.9µM*,-16.7%
